Here are results for 2 molecules from PubChem BioAssay AID1159580 (chemical genetic matrix, 2015).

A short description of the test: chemical genetic growth profiling, strain panel (AID 1159580).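 Also: tested at 20 µM; growth read once vehicle control cultures reached saturation at 30 °C; 1 = growth at the plate median or of vehicle wells; lower values mean less growth of the strain.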 The conditions noted are these: S. cerevisiae deletion strains, growth OD.
Setting [1] is: locus YAL013W, strain DEP1, active compounds read low.
The mark [2] stands for this setting: locus YAL040C, strain CLN3, active compounds read low.
Where [3] appears, read: locus YCL061C, strain MRC1 (second series), active compounds read low.
Setting [4] is: locus YDR363W, strain ESC2, active compounds read low.
Where [5] appears, read: locus YER002W, strain NOP16, active compounds read low.
The mark [6] stands for this setting: locus YNL128W, strain TEP1, active compounds read low.
Where [7] appears, read: locus YNL175C, strain NOP13, active compounds read low.
The mark [8] stands for this setting: locus YNL197C, strain WHI3, active compounds read low.
Setting [9] is: locus YNL224C, strain SQS1, active compounds read low.
The mark [10] stands for this setting: locus YOR083W, strain WHI5 (second series), active compounds read low.

The campaign covered roughly 5,500 compounds. About 2,000 (36%) were called active. Not shown: some 18% with an inconclusive outcome. The list shows a part of the results. A number with no mark means an inactive call. Rule as the data show it: active = normalized growth mostly below about 0.91 (no sharp cut-off); inconclusive = no clear call, values can overlap the other calls; inactive = mostly above about 0.92.

On to `CNc1ccc2oc(C[C@H]3O[C@@]4(CC[C@H]3C)O[C@H]([C@H](C)C(=O)c3ccc[nH]3)[C@H](C)C[C@H]4C)nc2c1C(=O)O`, for which the normalized growth was 0.976 under setting [1]; 0.929 under setting [2]; 0.951 under setting [3]; 0.928 under setting [4]; 0.997 under setting [5]; 0.98 under setting [6]. Besides, the normalized growth runs as follows: under setting [7], 0.907 (active); under setting [8], 0.853 (active); under setting [9], 0.924; under setting [10], 0.906.

Turning to `CCCCCC(O)c1cccc(OCc2ccc3ccccc3n2)c1` (stereo unspecified), the normalized growth runs as follows: under setting [1], 0.958; under setting [2], 0.958; under setting [3], 0.984; (locus YDR150W, strain NUM1, active compounds read low) 1; under setting [4], 0.976; under setting [5], 1.01. The normalized growth is, setting by setting: (locus YGR078C, strain PAC10, active compounds read low) 0.982; (locus YGR229C, strain SMI1, active compounds read low) 0.942; (locus YMR307W, strain GAS1, active compounds read low) 0.996; under setting [6], 1; under setting [7], 0.995; under setting [8], 0.995. Also, the normalized growth was 0.99 under setting [9]; 0.972 (locus YNL322C, strain KRE1, active compounds read low); 0.873 under setting [10]; 0.973 (locus YPL055C, strain LGE1, active compounds read low).
